Consider ten compounds from PubChem BioAssay (EPA / NIEHS).

Experiment [1] is described as follows: TOX21_p53_BLA_p2_viability: Viability Assessment in the Tox21 HCT-116 p53 Agonism Beta-lactamase Assay, Phase 2 (AID 2283591).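 Further: compound exposure lasted 16 h at 37 °C; actives lower the ATP signal meaning cytotoxicity.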 The method in brief: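 HCT-116 p53-bla cells (4000/well) rested 5 h at 37C, then received compounds in DMSO (217-fold dilution) for 16 h at 37C, 5% CO2. After the CCF4 read, CellTiter-Glo was added; ATP luminescence was read after 30 min at room temperature.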

Experiment [2] has as its target Cellular tumor antigen p53 (Homo sapiens) (UniProt P04637). As to the kind of experiment: TOX21_p53_BLA_p2_ratio: Tox21 HCT-116 p53 Agonism Beta-lactamase Assay, Ratio, Phase 2 (AID 2283592). The method in brief:
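In this cell-based reporter format, HCT116 cells were dosed with chemicals delivered from DMSO by 217-fold dilution and incubated 16 h at 37C. Emission at 460 and 530 nm after 2 h CCF4-AM loading provided the ratio, fitted upward versus DMSO.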

Experiment [3] is described as follows: TOX21_p53_BLA_p3_viability: Viability Assessment in the Tox21 HCT-116 p53 Agonism Beta-lactamase Assay, Phase 3 (AID 2283593).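 Further: cells exposed to compound for 16 h before reading.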 The method in brief:
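HCT-116 cells (4000/well) rested 5 h at 37C, then got DMSO compounds by pin tool (217-fold dilution) for 16 h at 37C, 5% CO2. After the bla read, CellTiter-Glo was added and luminescence read at 30 min, room temperature.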

For experiment [4], the target named is Cellular tumor antigen p53 (Homo sapiens) (UniProt P04637). The experiment can be described thus: TOX21_p53_BLA_p3_ratio: Tox21 HCT-116 p53 Agonism Beta-lactamase Assay, Ratio, Phase 3 (AID 2283596). The method, boiled down:
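HCT116 p53-bla cells (4000/well) given compound in DMSO (217-fold dilution) after 5 h, incubated 16 h at 37C. CCF4-AM substrate 2 h at room temperature; 460/530 nm emission ratio, gain fitted against DMSO.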

The nature of experiment [5]: TOX21_p53_BLA_p4_viability: Viability Assessment in the Tox21 HCT-116 p53 Agonism Beta-lactamase Assay, Phase 4 (AID 2283597).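 Further: hits lower the luminescence signal meaning cytotoxicity.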 The method, boiled down: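 We seeded HCT116 p53 reporter cells at 4000/well and waited 5 h. We then added compounds in DMSO at a 217-fold dilution and incubated for 16 h. Viability was read as CellTiter-Glo luminescence after 30 min at RT.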

Experiment [6] deals with Cellular tumor antigen p53 (Homo sapiens) (UniProt P04637). The experiment can be described thus: TOX21_p53_BLA_p5_ratio: Tox21 HCT-116 p53 Agonism Beta-lactamase Assay, Ratio, Phase 5 (AID 2283599). The method in brief: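 HCT-116 cells carrying a p53-inducible beta-lactamase reporter were seeded at 4000 cells/well and dosed after 5 h with compound in DMSO (217-fold dilution). After 16 h at 37C, CCF4-AM substrate was added for 2 h, and the 460/530 nm emission ratio was scored as gain-of-signal versus DMSO.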
Chain of Cellular tumor antigen p53 (Homo sapiens) (P04637 whole entry, looked up): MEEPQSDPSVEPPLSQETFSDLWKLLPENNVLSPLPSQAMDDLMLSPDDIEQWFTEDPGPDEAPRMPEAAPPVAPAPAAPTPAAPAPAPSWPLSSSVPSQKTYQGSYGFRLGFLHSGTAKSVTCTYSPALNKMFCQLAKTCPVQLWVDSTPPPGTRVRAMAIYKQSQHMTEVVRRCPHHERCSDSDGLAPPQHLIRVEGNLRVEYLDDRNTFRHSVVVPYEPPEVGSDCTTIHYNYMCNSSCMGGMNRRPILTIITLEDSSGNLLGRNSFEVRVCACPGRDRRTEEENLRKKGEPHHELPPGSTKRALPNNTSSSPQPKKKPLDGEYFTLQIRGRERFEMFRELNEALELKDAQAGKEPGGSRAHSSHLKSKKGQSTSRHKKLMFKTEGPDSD

Experiment [7] can be described thus: TOX21_p53_BLA_p5_viability: Viability Assessment in the Tox21 HCT-116 p53 Agonism Beta-lactamase Assay, Phase 5 (AID 2283600). The method in brief:
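Compounds, pinned from DMSO at 217-fold dilution, were left on the cells for 16 h. The viability endpoint was ATP content measured by CellTiter-Glo luminescence, where falling signal reflects cytotoxicity.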

Experiment [8] has as its target Cellular tumor antigen p53 (Homo sapiens) (UniProt P04637). The experiment can be described thus: TOX21_p53_BLA_p4_ratio: Tox21 HCT-116 p53 Agonism Beta-lactamase Assay, Ratio, Phase 4 (AID 2283601). The method in brief: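 HCT116 cells carrying an inducible beta-lactamase reporter were plated at 4000 cells/well, rested 5 h, then exposed to compounds in DMSO (217-fold dilution) for 16 h at 37C. CCF4-AM substrate was loaded 2 h at room temperature; 460/530 nm emission ratio scored gain-of-signal versus DMSO.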

Results filed as inconclusive are left out. Calls of active or inactive are those of the source. How the source made its calls: active means hit-call score of the fitted dose curve at least 0.9, where 1 is the maximum; inconclusive means response in the unintended direction; inactive means score below 0.9.

In the case of `CCCCCCC(=O)CCCCCC/C=C/C[C@@H](O)[C@H](O)[C@@](N)(CO)C(=O)O`, the compound was called inactive in experiment [1], in experiment [2], in experiment [3], in experiment [4], in experiment [5] and in experiment [6]. The compound was classed as inactive in experiment [7] and in experiment [8].

As for `BrC(Br)C(Br)(Br)Br`, the outcome in experiment [1], in experiment [2], in experiment [3], in experiment [4], in experiment [5] and in experiment [6] was inactive. Besides, the call in experiment [7] and in experiment [8] was inactive.

As to `CN1C[C@@H](NS(=O)(=O)N(C)C)C[C@@H]2c3cccc4c3c(cn4C)C[C@H]21`, the call in experiment [1], in experiment [2], in experiment [3], in experiment [4], in experiment [5] and in experiment [6] was inactive. Moreover, the result in experiment [7] and in experiment [8] was inactive.

Regarding `O=C(O)C(Cl)Br` (stereo not given), the result in experiment [1], in experiment [2], in experiment [3], in experiment [4], in experiment [5] and in experiment [6] was inactive. Besides, the compound was called inactive in experiment [7] and in experiment [8].

As to `COc1ccc(Cc2nccc3cc(OC)c(OC)cc23)cc1OC`, the result in experiment [1], in experiment [2], in experiment [3], in experiment [4], in experiment [5] and in experiment [6] was inactive. Further, the result in experiment [7] and in experiment [8] was inactive.

In the case of `CCC[CH2][Sn]([CH2]CCC)([O]C(C)=O)[O]C(C)=O`, the call in experiment [1], in experiment [2], in experiment [5], in experiment [6], in experiment [7] and in experiment [8] was inactive. The results for the AC50 in experiment [3] and in experiment [4] were 17.7 µM (active) and 32.2 µM (active), respectively.

Turning to `COC(COC(N)=O)C1=C(N2CC2)C(=O)C(C)=C(N2CC2)C1=O` (stereo not given), the result in experiment [1] and in experiment [5] was inactive. Moreover, the AC50 in experiment [2] is 6.58 µM (active); in experiment [3], 18.2 µM (active); in experiment [4] it was 0.121 µM (active); in experiment [6] it was 0.219 µM (active); in experiment [7] it was 36.3 µM (active); in experiment [8], 17.2 µM (active).

Regarding `CCC(=O)O[C@]1(c2ccccc2)CCN(C)C[C@H]1C`, the call in experiment [1], in experiment [2], in experiment [3], in experiment [4], in experiment [5] and in experiment [6] was inactive. Further, the compound was classed as inactive in experiment [7] and in experiment [8].

On to `CO[C@]12CC[C@@]3(C[C@@H]1[C@](C)(O)C(C)(C)C)[C@H]1Cc4ccc(O)c5c4[C@@]3(CCN1CC1CC1)[C@H]2O5`, for which the AC50 was 75 µM (active) in experiment [1]; 70.3 µM (active) in experiment [3]; 86.6 µM (active) in experiment [4]; 60.6 µM (active) in experiment [5]; 84.8 µM (active) in experiment [8]. Also, the result in experiment [2], in experiment [6] and in experiment [7] was inactive.

For the compound `N#CC(C#N)=Cc1cc(O)c(O)c(O)c1`, the compound was classed as inactive in experiment [1], in experiment [2], in experiment [3], in experiment [4], in experiment [5] and in experiment [6]. In addition, the compound was called inactive in experiment [7] and in experiment [8].

One may read the AC50 as the concentration at which the activity in the assay is half-maximal.
